Structures are written as SMILES. Among all 200,000 compounds or so, about 50 (0.03%) were called active. The sample as a whole holds a higher share of actives than the screen did. Results with a measured potency or affinity are listed apart. Values without a mark were called inactive. The rule behind the calls is not given here.

Chain of Alkaline phosphatase, tissue-nonspecific isozyme (Homo sapiens) (P05186 whole entry, looked up): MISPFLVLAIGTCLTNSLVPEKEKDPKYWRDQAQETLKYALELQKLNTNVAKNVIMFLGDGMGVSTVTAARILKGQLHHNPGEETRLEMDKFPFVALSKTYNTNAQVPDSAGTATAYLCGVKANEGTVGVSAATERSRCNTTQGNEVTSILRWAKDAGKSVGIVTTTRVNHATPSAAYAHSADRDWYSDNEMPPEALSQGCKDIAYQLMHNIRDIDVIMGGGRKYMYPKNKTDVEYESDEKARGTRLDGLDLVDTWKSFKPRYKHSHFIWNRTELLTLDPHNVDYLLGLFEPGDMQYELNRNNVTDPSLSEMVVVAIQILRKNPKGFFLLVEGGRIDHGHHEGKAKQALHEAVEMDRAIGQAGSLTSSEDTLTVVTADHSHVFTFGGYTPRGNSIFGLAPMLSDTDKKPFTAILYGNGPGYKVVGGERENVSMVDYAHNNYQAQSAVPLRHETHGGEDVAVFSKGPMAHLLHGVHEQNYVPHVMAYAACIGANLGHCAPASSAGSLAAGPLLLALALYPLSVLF

The assay has as its target Alkaline phosphatase, tissue-nonspecific isozyme (Homo sapiens) (UniProt P05186). Put plainly: stimulation of alkaline phosphatase TNAP activity – biochemical, luminescent, no phosphate acceptor, uHTS, primary screen (AID 1001). The conditions noted are these: purified TNAP, luminescent activation assay, at 20 µM, hits give high values.
Regarding `CCN(CC)c1ccc(N=Cc2ccc(N(CC)CC)cc2O)cc1`, the activation fold is 6 (active).
Consider `Cc1ccc(Nc2nc(N)nc(CN3CCN(C(=O)c4ccco4)CC3)n2)cc1Cl`, for which the activation fold is 1.
`O=[N+]([O-])c1ccccc1-c1cc(-c2ccccc2O)n[nH]1`: the activation fold is 2.1.
As to `CCCC(Oc1ccc(Br)cc1)c1nc2c3cc(OC)c(OC)cc3nc(=S)n2[nH]1` (centres undefined), the activation fold was 1.2.
In the case of `COc1cccc(C(=O)NNC(=O)c2ccccc2-n2cccc2)c1` it was 1.3.
Consider `CCC(C)NC(=O)CSC1=Nc2ccccc2C2=NC(c3ccccc3)C(=O)N12` (centres undefined), for which the activation fold is 1.
For the compound `CC(=O)OCCCN1C(=O)c2ccc(Br)cc2C1=O`, the activation fold is 1.
Under `CC(=O)NNc1ncnc2c1cnn2-c1ccc(C)c(Cl)c1` stands 2.2; under `COC(=O)Nc1nnc(CCc2ccccc2)s1`, 0.9; under `COc1ccc(NC(=O)CC2C(=O)N(Cc3cccs3)C(=S)N2C(C)C)cc1` (centres undefined), 1.1.
Take `COc1ccccc1CNC(=O)Cc1ccc(Br)cc1`: the activation fold is 1.2.
Under `Cc1ccc(CC(=O)Nc2nc3ccccc3s2)cc1` stands 1.
Take `O=C(CCC(=O)NNc1nc2ccccc2c2nc(-c3ccccc3)nn12)NCCCN1CCCC1=O`: the activation fold is 1.1.
In the case of `CCS(=O)(=O)N1CCC(NC(=O)c2ccco2)CC1`, the activation fold is 1.1.
Under `OCCCN1c2ccccc2Nc2nnc(-c3ccccc3)cc21` stands 1.5; under `COc1cc(NC(=O)CN2CCCCC2)c(C)cc1[N+](=O)[O-]`, 1.1; under `COc1ccc2nc(Nc3nc(CSc4nc5ccccc5[nH]4)cc(=O)[nH]3)nc(C)c2c1`, 2.4.
In the case of `O=C(CSc1nnc(C2COc3ccccc3O2)o1)Nc1nccs1` (centres undefined), the activation fold is 1.2.
Turning to `O=C(NNc1ccccn1)C(=O)NNS(=O)(=O)c1ccc(F)cc1`, the activation fold was 2.7.
In the case of `CCOc1ccc(N(C(=O)c2cnsn2)C(C(=O)NC2CCCCC2)c2ccncc2)cc1` (centres undefined) it was 1.2.
Turning to `COc1ccc(C(C)=O)c(Oc2nc(CN3CCOCC3)nc3scc(-c4cccs4)c23)c1`, the activation fold is 1.
Take `CCOC(=O)CSc1nnc(NCC(=O)OC(C)C)c(=O)[nH]1`: the activation fold was 1.2.
In the case of `CC(C)CCN1CC(O)=C(c2nc3ccccc3[nH]2)C1=N` it was 2.
As to `Cc1sc2nc(-c3ccccn3)[nH]c(=O)c2c1-c1ccccc1`, the activation fold is 1.4.

The values above are taken from PubChem BioAssay AID1001 (Sanford-Burnham Center for Chemical Genomics, 2008).
